Experimental data from PubChem BioAssay AID1224861 (National Center for Advancing Translational Sciences (NCATS), 2016).
Results filed as inconclusive are left out. Where a call stands in place of a potency, no number is given. Active and inactive are the calls of the source. The call rests on the fitted dose curve; in most records, active means well fitted cell-killing curve with a large enough effect; inconclusive means small, poorly fitted or top-dose-only effect, or effect the other way; inactive means flat fitted curve, though single readings scatter.

test: Compound cytotoxicity measured by an ATP content assay as a counter-screen for lead compounds in human astrocytes; conditions: human astrocytes viability, ATP luminescence; series mostly up to 46.1 µM
In short: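 Cytotoxicity expressed as percent inhibition of cell viability from ATP-dependent luminescence, read after 10 min at room temperature with 1:1 kit reagent. Compound exposure times matched the primary screens, e.g. 6, 24 or 72 h, in cultured human astrocytes.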

| SMILES | Potency |
| --- | --- |
| Cc1cc(O)c2c(c1)C(=O)c1cc(O)cc(O)c1C2=O | inactive |
| COc1cc2nc(N3CCN(C(=O)C4CCCO4)CC3)nc(N)c2cc1OC (configuration not stated) | inactive |
| Cc1ccc(O)c(-n2nc3ccccc3n2)c1 | inactive |
| COc1ccc(-c2cc(=S)ss2)cc1 | inactive |
| O=c1oc2cc(O)ccc2s1 | inactive |
| CC(=NNC(=S)N1CCC1)c1ccccn1 | 17.3 µM (active) |
| O=C(O)c1cccc(-c2noc(-c3ccccc3F)n2)c1 | 5.48 µM (active) |
| CC(=O)Oc1cccc2c1C(=O)c1c(OC(C)=O)cc(C(=O)O)cc1C2=O | inactive |
| Cc1c(NC(=O)c2ccc(C(C)(C)C)cc2)cccc1-c1cn(C)c(=O)c(Nc2ccc(C(=O)N3CCOCC3)cc2)n1 | inactive |
| NC(=O)c1cccc2[nH]c(-c3ccc([C@H]4CCCN4)cc3F)nc12 | 5.48 µM (active) |
| CCC(C(=O)O)c1ccc(N2Cc3ccccc3C2=O)cc1 (configuration not stated) | inactive |
| CC(C)(C)COc1ccc(-n2cc(C(=O)O)cn2)cc1C#N | inactive |
| CCCS(=O)c1ccc2nc(NC(=O)OC)[nH]c2c1 (configuration not stated) | inactive |
| CCCCCCOc1ccccc1C(N)=O | inactive |
| Cc1[nH]c(C=C2C(=O)Nc3ccccc32)c(C)c1CCC(=O)O | inactive |
| O=C(c1ccccc1)c1ccc2n1CCC2C(=O)O (configuration not stated) | inactive |
| c1ccc(CCNc2nc(-c3ccccc3)cs2)cc1 | inactive |
| CCCCC1C(=O)N(c2ccccc2)N(c2ccc(O)cc2)C1=O (configuration not stated) | inactive |
| CNC1[C@H](O)C(O[C@@H]2C(O)C(O[C@H]3O[C@H]([C@@H](C)NC)CC[C@H]3N)[C@@H](N)C[C@H]2N)OC[C@]1(C)O (some centres not stated) | inactive |

| SMILES | Potency |
| --- | --- |
| O=S(=O)(O)c1ccc2nc(-c3ccccc3)[nH]c2c1 | inactive |
| O=C(C=CC=Cc1ccc2c(c1)OCO2)N1CCCCC1 | inactive |
| CC[C@@]1(O)C[C@H](O[C@H]2C[C@H](N(C)C)[C@H](O[C@H]3C[C@H](O)[C@H](O[C@H]4CCC(=O)[C@H](C)O4)[C@H](C)O3)[C@H](C)O2)c2c(cc3c(c2O)C(=O)c2c(O)cccc2C3=O)[C@@H]1C(=O)OC | inactive |
| CN(C)c1cc(NC(=O)CNC(C)(C)C)c(O)c2c1C[C@@H]1C[C@H]3[C@H](N(C)C)C(=O)C(C(N)=O)=C(O)[C@@]3(O)C(=O)C1=C2O | inactive |
| CC1=C(CO)C(=O)O[C@@H]([C@@H](C)[C@H]2CC[C@H]3[C@@H]4C[C@H]5O[C@]56[C@@H](O)C=CC(=O)[C@]6(C)[C@@H]4CC[C@]23C)C1 | inactive |
| Cc1cccc(/C=C/c2ccccc2)n1 | inactive |
| CN(C)c1ccc(N=NS(=O)(=O)O)cc1 | inactive |
| COc1ccc2nc(NC(=O)Nc3ccccc3)sc2c1 | 19.5 µM (active) |
| Cc1ccc(C(=O)c2ccc(CC(=O)O)n2C)cc1 | inactive |
| COc1ccc(-c2cc(=O)c3c(O)cc(O)cc3o2)cc1O | inactive |
| [O-][n+]1ccccc1SSc1cccc[n+]1[O-] | 0.112 µM (active) |
| CC(O)=C(C#N)C(=O)Nc1ccc(C(F)(F)F)cc1 | 6.9 µM (active) |
| O=C(O)c1cc([N+](=O)[O-])ccc1NCCCc1ccccc1 | inactive |
| CCCCCNC(=O)N1CCC(CN(Cc2ccc(Cl)cc2)Cc2ccc([N+](=O)[O-])s2)C1 (configuration not stated) | inactive |
| O=C1c2ccccc2C(=O)c2c1ccc(O)c2O | inactive |
| O=C(O)Cc1ccc(-c2ccccc2)cc1 | inactive |
| CC(=C(CCOC(=O)C(C)C)SSC(CCOC(=O)C(C)C)=C(C)N(C=O)Cc1cnc(C)nc1N)N(C=O)Cc1cnc(C)nc1N | inactive |
| C[C@@H](N)c1ccc(C(=O)Nc2ccnc3[nH]ccc23)cc1 | inactive |
